# Assay results reported in PubChem BioAssay (EPA / NIEHS).
# The source made the active and inactive calls. Rule for the calls: active = hit-call score of the fitted dose curve at least 0.9, where 1 is the maximum; inactive = score below 0.9.
# Test: CCTE_Shafer_MEA_acute_burst_number: CCTE's Neural Acute Assay for Single-Electrode Bursts, Shafer Lab (AID 2284013)
# Experimental: CCTE_Shafer_MEA_acute assay is conducted using Axion Biosystems 48 well microelectrode array (MEA) plates and Maestro recording system. Each well of the MEA plate contains a grid of 16 microelectrodes embedded in the culture surface. Electrically active cells, such as neurons, can be cultured over the electrodes, and electrical activity in these cells can be recorded extracellularly. The spontaneous firing of neurons is captured from each electrode on a microsecond timescale providing both temporally and spatially precise data. […] The CCTE_Shafer_MEA_acute assay uses primary cultures of rat cortical neurons. As these cultures mature over time, neural networks develop functional activity and form cohesive networks in which electrical activity can be highly coordinated. Baseline 40-minute recordings are made on days post-plating 13 or 15, followed by a secondary 40-minute recording after chemical exposure.CCTE_Shafer_MEA_acute_burst_number is a component of the CCTE_Shafer_MEA_acute assay. It measures the total number of single-electrode bursts (temporally-clustered groups of action potential firing) during a recording in a microelectrode array (MEA) using Axion Biosystems Maestro 768 channel amplifier with the AxIS adaptive spike detector. The recordings before and after chemical treatment are used to calculate a percent change in the burst number in each well.Data from the assay component CCTE_Shafer_MEA_acute_burst_number was analyzed into 1 assay endpoint. This assay endpoint, CCTE_Shafer_MEA_acute_burst_number, was analyzed in the negative analysis fitting direction relative to DMSO as the negative control and baseline of activity. Using a type of functional reporter, gain or loss-of-signal activity can be used to understand electrical activity.
# Spontaneous activity in the cortical cultures was recorded using an Axion Biosystems Maestro 768 channel amplifier and Axion Integrated Studios (AxIS) v1.8 (or later) software. The amplifier recorded from all channels simultaneously (gain = 1200 x; sampling rate = 12.5 kHz/channel): raw signals were filtered with a Butterworth band-pass filter (300-5000 Hz), which filters out slower local field potentials leaving only fast potentials, i.e., "spikes", arising from extracellular currents associated with action potentials (Pine 2006; Wheeler and Nam 2011). On-line spike detection of filtered signals was conducted with the AxIS adaptive spike detector, using a threshold of 8x the root mean squared (rms) noise on each channel. Any electrodes with rms noise levels greater than 5 uV were grounded (e.g., no data were recorded). Once grounded, an electrode was grounded for the duration of the experiment. All recordings were conducted at 37 C. Wells were deemed usable if on the day of the exposure >/= 10 electrodes were active (defined as >/= 5 spikes/min). On DIV 13 or 15, a minimum of three wells from one cortical culture preparation were treated with each compound (0.03-40 uM). Prior to recording baseline activity, each mwMEA plate was placed in the Maestro at 37 C and allowed to sit for 20 min while firing rates stabilized. Baseline activity (40 min) was recorded before the addition of each compound. An additional 40 min of spontaneous activity was recorded in the presence of each compound. Changes in network parameters relative to baseline were assessed following compound treatment.
Structure (SMILES),outcome,AC50
NC(N)=Nc1nc(CSCCC(N)=NS(N)(=O)=O)cs1,inactive,–
COc1ccc(C(=O)c2ccccc2O)c(O)c1,–,0.003 µM (active)
CN(C)C(=O)C(CCN1CCC(O)(c2ccc(Cl)cc2)CC1)(c1ccccc1)c1ccccc1,–,0.283 µM (active)
CC1(C)S[C@@H]2[C@H](NC(=O)[C@H](N)c3ccc(O)cc3)C(=O)N2[C@H]1C(=O)O,inactive,–
CN(C)CCC(c1ccc(Cl)cc1)c1ccccn1 (stereo unspecified),inactive,–
COc1ccccc1Oc1c(NS(=O)(=O)c2ccc(C(C)(C)C)cc2)nc(-c2ncccn2)nc1OCCO,inactive,–
CC1(C)S[C@@H]2[C@H](NC(=O)[C@H](N)c3ccccc3)C(=O)N2[C@H]1C(=O)O,inactive,–
CN(C)Cc1cc(C(C)(C)C)c(O)c(C(C)(C)C)c1,inactive,–
CNCCC(Oc1ccc(C(F)(F)F)cc1)c1ccccc1 (stereo unspecified),–,0.693 µM (active)
O=[N+]([O-])c1cc(S(=O)(=O)Nc2ccccc2)ccc1Nc1ccccc1,inactive,–
COc1cc(CNC(=O)CCCC/C=C/C(C)C)ccc1O,inactive,–
Cc1c(C(N)=O)cc([N+](=O)[O-])cc1[N+](=O)[O-],inactive,–
CC(C)C1OCCN1CCOC(=O)NCCCCCCNC(=O)OCCN1CCOC1C(C)C (stereo unspecified),inactive,–
C1CN(CCOCCN2CCOCC2)CCO1,inactive,–
CC[N+](CC)(CC(=O)Nc1c(C)cccc1C)Cc1ccccc1 (tested in a mixture with another compound),inactive,–
CCC[Si](OC(C)=O)(OC(C)=O)OC(C)=O,–,0.0554 µM (active)
